Measurements from PubChem BioAssay AID893 (National Center for Advancing Translational Sciences (NCATS), 2007).
In all, about 75,000 compounds went through this assay and about 5,700 (7.6%) were called active. Entries that show only a call come without a potency. Not shown: some 7% with an inconclusive outcome. This is one part of a sample in which actives are shown more often than they occur. The call rests on the fitted dose curve; in most records, active means well fitted inhibition curve with a large enough effect; inconclusive means small, poorly fitted or top-dose-only effect; inactive means no such curve, though single readings can be large or run the other way.

The compounds below were run against 3-hydroxyacyl-CoA dehydrogenase type-2 (Homo sapiens) (UniProt Q99714) (assay: qHTS Assay for Inhibitors of HSD17B4, hydroxysteroid (17-beta) dehydrogenase 4). Details: recombinant HSD17B10, NADH fluorescence kinetic; series mostly up to 57.1 µM.
Procedure, shortened: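 Activity followed as NADH fluorescence increase (ex 360, em 450 nm) every 30 seconds for 4 min, using final 90 uM beta-hydroxybutyryl CoA and 1 mM NAD+. Recombinant His-tagged enzyme, 20 nM, pH 9.0 Tris buffer, 15 min compound preincubation.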
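Further: the protocol describes HADH2 (HSD17B10) and not the HSD17B4 of the title; nearly all actives have a fitted effect of over 70% in size.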
Potency means the concentration at half of the fitted maximal effect.

| Structure (SMILES) | Potency | activity change, negative = inhibition |
| --- | --- | --- |
| CCCCOc1ccc(C(=O)NCc2ccco2)cc1 | inactive |  |
| COc1ccc(-c2nc(SCC(=O)N3CCOCC3)n[nH]2)cc1 | inactive |  |
| COC(=O)C1(C)C=CC2(CCCCC2)N1C(C)=O (stereo not drawn) | inactive |  |
| Cc1cccn2c(=O)c3cc(C(=O)N4COCC4(C)C)n(C)c3nc12 | 7.94 µM (active) |  |
| CCN(Cc1nc2ccccc2c(=O)[nH]1)Cc1cc(=O)oc2cc(C)c(C)cc12 | inactive |  |
| COC(=O)CCCCCN1C(=O)NC(c2ccc(-c3ccccc3)cc2)C(C(=O)OCc2ccccc2)=C1C (stereo not drawn) | inactive |  |
| c1coc(-c2nc3nc4ccccc4n3nc2-c2ccco2)c1 | inactive |  |
| O=C(Cn1c(=O)sc2ccccc21)Nc1nc2c(s1)CCCC2 | inactive |  |
| COC(=O)CSc1nc(C2CC2)nc2ccccc12 | inactive |  |
| Cc1ccc(Cn2c(C)nc3c(c2=O)c2nc4ccccc4nc2n3Cc2ccco2)cc1 | 25.1 µM (active) |  |
| COc1cccc(N(CC(=O)Nc2cccc(N(C)S(C)(=O)=O)c2)S(C)(=O)=O)c1 | inactive |  |
| CC1CCCC(NC(=O)CSc2nccn2C)C1C (stereo not drawn) | inactive |  |
| Cc1cccc2cc(CN(Cc3ccc4c(c3)OCO4)Cc3nnnn3C3CCCC3)c(=O)[nH]c12 | inactive |  |
| COc1cccc(C(=O)c2cc3ccc(O)cc3oc2=O)c1 | inactive |  |
| CN(c1nc2ccccc2n2c(-c3ccco3)nnc12)S(=O)(=O)c1ccccc1 | 1 µM (active) |  |
| CCOC(=O)N1CCN(C(=O)c2ccc3nc4cc(Cl)ccc4c(=O)n3c2)CC1 | 1 µM (active) |  |
| COC(=O)c1ccc(NC(=O)CSc2nnc(-c3ccncc3)n2C)cc1 | inactive |  |
| Cc1nc2ccccc2c2oc(C(=O)NCCCN3CCC(C)CC3)cc12 | inactive |  |
| CCCCC/C=C/C=C/C=O | inactive |  |
| CN(C)CCSS(=O)(=O)O |  | 8.4% [at 11.4 µM] (inactive) |
| O=C(c1ccco1)N1CCC[C@@]2(CCN(c3ccccc3)C2)C1 | inactive |  |
| CCOc1ccccc1C(=O)NCc1ccco1 | 25.1 µM (active) |  |
| CN1C(C)(C)CC(NC(=O)CCC(=O)NC2CC(C)(C)N(C)C(C)(C)C2)CC1(C)C | inactive |  |

| Structure (SMILES) | Potency | activity change, negative = inhibition |
| --- | --- | --- |
| CC(C)=CCC/C(C)=C/CO/N=C1/C[C@@H](O)[C@@H](O)[C@@H]2[C@@H]3C(=O)N(C(C)(C)C)C(=O)[C@H]3CC[C@H]12 |  | 0.507% [at 11.4 µM] (inactive) |
| COc1cc(OC)c(NC(=O)c2ccc(Br)o2)cc1Cl | inactive |  |
| CN1CCN(Cc2c(O)ccc3c2oc(=O)c2ccccc23)CC1 | inactive |  |
| COCCn1c(CN2CCC(Cc3ccccc3)CC2)nc2c1c(=O)n(C)c(=O)n2C | inactive |  |
| O=C(CCCOc1ccccc1)Nc1cccc(C(=O)O)c1 | inactive |  |
| Nc1nc2[nH]c(=O)c(=O)[nH]c2c(=O)[nH]1 | inactive |  |
| O=C(COc1ccccc1F)NC1CC1 | inactive |  |
| COC(C)(C)[C@]12CC(O)(C(C)C)ON1[C@H]1CCCCC1N2O (stereo partly drawn) | inactive |  |
| O=C(Nc1ccc(Cl)cc1)c1ccsn1 | inactive |  |
| CCOc1ccc(NC(=O)CSc2nc3c(c(=O)n2-c2ccccc2OC)SCC3)cc1 | inactive |  |
| COc1cccc(OCCOc2cccc(/C=N/n3cnnc3)c2)c1 | inactive |  |
| CCCNC(=O)OC[C@@H]1O[C@H](c2ccccc2)C=C[C@@H]1Oc1ccc(OC)cc1 |  | -0.586% [at 11.4 µM] (inactive) |
| O=C(Nc1cccc(F)c1)c1ccc(S(=O)(=O)N2CCCC2)cc1 | inactive |  |
| O=c1[nH]c(-c2ccccc2)c(-c2ccccc2)[nH]1 | 31.6 µM (active) |  |
| O=S(=O)(O)c1nc2ccccc2n1Cc1ccc(Cl)cc1 | inactive |  |
| CN(C)CCCNC(=O)c1ccc2[nH]c3ccccc3c2c1 | 20 µM (active) |  |
| CN(C)CCCCNC(=O)c1ccc(Cc2nc3ccccc3[nH]2)cc1 | inactive |  |
| COc1ccccc1CCn1c(=O)c(-c2cn(C)c3ccccc23)nc2cncnc21 | inactive |  |
| CC1CCCN(C(=O)c2ccc3c(c2)C(=O)N(CCC2=CCCCC2)C3=O)C1 (stereo not drawn) | inactive |  |
| O=C(NCCCN1CCN(C2CCCCC2)CC1)Nc1ccccc1C(F)(F)F | inactive |  |
| COc1ccc(CCN=C2SCC(=O)N2C)cc1OC | inactive |  |
| CC(C)c1ccc(NS(=O)(=O)c2cn(C)c(=O)n(C)c2=O)cc1 | inactive |  |
| Cc1cccc(NC(=O)CSc2nc3c(c(=O)[nH]2)CCC3)c1C | inactive |  |

| Structure (SMILES) | Potency | activity change, negative = inhibition |
| --- | --- | --- |
| COc1ccc(C)cc1-n1nnnc1SCC(=O)c1cc(C)n(Cc2ccco2)c1C | inactive |  |
| Cc1cnc(NC(=O)CSc2nnc(-c3ccccc3)n2Cc2ccccc2)s1 | inactive |  |
| O=C(NCc1ccccn1)c1ccc2nc(-c3ccco3)c(-c3ccco3)nc2c1 | 12.6 µM (active) |  |
| C=CCSc1nnc(Cn2c(=O)sc3ccccc32)n1C | inactive |  |
| CCCOc1ccccc1C1CC(=O)Nc2cc3c(cc21)OCO3 (stereo not drawn) | inactive |  |
| O=c1ccc2cc(S(=O)(=O)N3CCN(c4ccccc4)CC3)ccc2o1 | inactive |  |
| CCn1c(=N)c(S(=O)(=O)c2ccc(F)cc2)cc2c(=O)n3ccccc3nc21 | inactive |  |
| COC(=O)CCNc1ccc2c(c1)OCCO2 | inactive |  |
| Fc1ccc2nc(N3CCCCC3)sc2c1 | inactive |  |
| CC(C)c1ccc2c([Si](C)(C)C)c3c(nc2c1)-c1cccc(=O)n1C3 | inactive |  |
| Cc1nc(NC(=O)C23CCC(C)(C(=O)O2)C3(C)C)sc1C (stereo not drawn) | inactive |  |
| Cc1cnc(CNc2nc(-c3cccnc3)nc3ccccc23)cn1 | inactive |  |
| Cn1c(=O)n(CCc2ccccc2)c(=O)c2c1nc1n2CCCN1c1ccccc1 | inactive |  |
| CC(C)OC(=O)CN1C(=O)c2ccccc2C1=O | inactive |  |
| CCOc1ccc(N2C(=O)CC(N(O)c3ccccc3)C2=O)cc1 (stereo not drawn) | inactive |  |
| Cc1cc(C(F)(F)F)nn1-c1nc(-c2ccco2)cc(C(F)(F)F)n1 | 31.6 µM (active) |  |
| COc1ccc(CCC(=O)c2c(O)cc(OC3OC(CO)C(O)C(O)C3O[C@@H]3OC(C)C(O)C(O)C3O)cc2O)cc1O (stereo partly drawn) | inactive |  |
| COc1ccccc1CNc1ccnc(-c2c(C)noc2C)n1 | inactive |  |
| Cc1cc(C(=O)O)ccc1[N+](=O)[O-] | inactive |  |
| COc1cccc(-c2nc(Nc3ccncc3)c3ccccc3n2)c1 | inactive |  |
| Cc1nc2cnc(Nc3ccccc3)nc2n(Cc2ccc(F)cc2)c1=O | inactive |  |
| COc1ccccc1-c1cc(NCc2cccs2)ncn1 | inactive |  |
| CCC1(C)Cc2c(sc3nc4n(c(=O)c23)CCCS4)CO1 (stereo not drawn) | 31.6 µM (active) |  |

| Structure (SMILES) | Potency | activity change, negative = inhibition |
| --- | --- | --- |
| O=C1c2cccc3cccc(c23)N1CN1CCN(c2ccccn2)CC1 | inactive |  |
| Cc1cc(N2CCCCC2)nc2ccc(Cc3ccc4nc(N5CCCCC5)cc(C)c4c3)cc12 | 3.16 µM (active) |  |
| COC(=O)c1cn(C)c2ccc(S(=O)(=O)N3CC(C)CC(C)C3)cc2c1=O (stereo not drawn) | inactive |  |
| Cc1ccc(Cc2cncc(O)c2)cc1S(=O)(=O)O | inactive |  |
| O=C(CCN1C(=O)c2ccncc2C1=O)Nc1ccc2c(c1)OCCO2 | inactive |  |
| Cc1nc2cc(S(=O)(=O)C(F)(F)F)ccc2s1 | inactive |  |
| Cc1ccc(S(=O)(=O)N2CC(=O)Nc3ccccc32)cc1C | inactive |  |
| CCC(=O)Nc1ccc(C(=O)Nc2ccc3c(c2)C(=O)N(CC2CCCO2)C3=O)cc1 (stereo not drawn) | 31.6 µM (active) |  |
| CCCn1c(SCC(=O)c2ccc3c(c2)OCCO3)nnc1C(C)C | inactive |  |
| CN1CCc2[nH]nc(-c3n[nH]c4c3CN(C)CC4)c2C1 |  | 4.35% [at 11.4 µM] (inactive) |
| CCC(C)(C(=O)NC1CCCC1)N(C(=O)CNC(C)=O)c1ccc(C)cc1 (stereo not drawn) | inactive |  |
| N[C@@H](C(=O)O)c1ccc(P(=O)(O)O)cc1 | inactive |  |
| CCOC(=O)C1CCCCN1Cc1ccc(OC)c(OC)c1OC (stereo not drawn) | inactive |  |
| CC1=C(C(=O)Nc2ccccc2)C(c2cccs2)C(C#N)=C(SCC#N)N1 (stereo not drawn) | 31.6 µM (active) |  |
| C=CCSc1nc2c(c(=O)[nH]1)C(C(C)C)C(C#N)=C(N)O2 (stereo not drawn) | inactive |  |
| Cc1ccc(C(=O)COc2cccc(NC(=O)c3ccco3)c2)cc1 | inactive |  |
| CN(Cc1ccccc1)c1nc2c(c(=O)[nH]c(=O)n2C)n1CCSc1nc2ccccc2[nH]1 | inactive |  |
| C[N+]1(CCN=C=NC2CCCCC2)CCOCC1 |  | -0.294% [at 11.4 µM] (inactive) |
| Cc1ccc(NC(=O)C2CCCN(S(=O)(=O)c3c(C)noc3C)C2)c(C)c1 (stereo not drawn) | inactive |  |
| Cc1occc1C(=O)Nc1nnc(-c2ccncc2)s1 | 31.6 µM (active) |  |
| CCc1nc(Nc2ccc3nccnc3c2)c2oc3ccccc3c2n1 | 12.6 µM (active) |  |
| COC(CCN(C)C)(c1ccccc1)c1ccccc1 | inactive |  |
| CCOC(=O)Cn1c(CN(Cc2ccccc2)Cc2ccccc2)nc2c1c(=O)[nH]c(=O)n2C | inactive |  |

| Structure (SMILES) | Potency | activity change, negative = inhibition |
| --- | --- | --- |
| CCc1ccc(NC(=O)CSc2nnc(-c3cnccn3)n2Cc2ccco2)cc1 | inactive |  |
| COc1ccccc1CNc1ncnc2ccc(-c3ccc4c(c3)OCO4)cc12 | 31.6 µM (active) |  |
| Cc1ccc(C(=O)Nc2nnc(-c3cccs3)s2)cc1C | 25.1 µM (active) |  |
| O=C(CN1CCOCC1)N1CCCc2c1c(=O)oc1ccc(OCc3ccccc3)cc21 | 31.6 µM (active) |  |
| COC(=O)N1CCC2(CCCN(Cc3ccccc3OC)C2)CC1 | inactive |  |
| COC(=O)[C@@]1(Cc2ccc(OC)cc2)[C@H]2c3cc(C(=O)N4CCCC4)n(Cc4ccc(C(F)(F)F)nc4)c3C[C@H]2CN1C(=O)c1ccccc1 | inactive |  |
| CCc1c(C)nc2cc(-c3cccs3)[nH]n2c1=O | 31.6 µM (active) |  |
| Cc1ccccc1OCCC(=O)Nc1c(C)n(C)n(-c2ccccc2)c1=O | inactive |  |
| Cc1ccc(C)c(NS(=O)(=O)c2cc(Br)cnc2N)c1 | inactive |  |
| CC1OC(OCC2OC(Oc3c(-c4ccc(O)c(O)c4)oc4cc(O)cc(O)c4c3=O)C(O)C(O)C2O)[C@@H](O)C(O)C1O (stereo partly drawn) | inactive |  |
| c1ccc(Nc2nc(-c3ccncc3)cs2)nc1 | inactive |  |
| c1ccc(-c2cn3cccnc3n2)cc1 | 25.1 µM (active) |  |
| C=CCn1c(SCc2cc(C(=O)OC)c(C)o2)nnc1-c1ccncc1 | inactive |  |
| CC(C)NC(=O)N1CCCC2(CCN(C(=O)c3cccn3C)CC2)C1 | inactive |  |
| Cc1ccc(Oc2nc3ccccc3n3c(C)nnc23)cc1 | inactive |  |
| Cc1ncn(C23CC4CC(CC(O)(C4)C2)C3)n1 | inactive |  |
| Cn1c(=O)n(C)c(=O)n(CC(=O)N2CCCCC2)c1=O | inactive |  |
| COc1cccc(N(C(=O)c2ccn[nH]2)C2(C(=O)Nc3c(C)cccc3C)CCCCC2)c1 | inactive |  |
| Cn1cc(-c2nc3cnc(N4CCNCC4)nc3n(CCc3ccccc3)c2=O)c2ccccc21 | inactive |  |
| Nc1ncnc2c1ncn2C1CC(O)C(CO)O1 (stereo not drawn) | inactive |  |
| CC1(C)OC2CC(=O)OC[C@@]23C1CC(=O)[C@]1(C)C3CC[C@@]2(C)C(c3ccoc3)OC(=O)C3O[C@@]321 (stereo partly drawn) | inactive |  |
